The whole screen tested about 1,200 compounds, of which about 290 (24%) were called active. Roughly 9% stayed inconclusive and do not appear here. Only a sample is shown. Measured potencies and affinities stand elsewhere. Values without a mark were called inactive. How the calls were made is not given here.
Assay: cytotoxicity in EBV lymphoblastoid cells, dose response, cytotoxicity control, cell-based, plate reader, cherry-picks, set 2 (AID 504882);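 further: 0% = neutral control wells and -100% = positive control wells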
Conditions: EBV lymphoblastoid cells (LCL) viability; series mostly up to 19.5 µM; activity change, negative = cytotoxicity: at the top concentration

Compound | activity change, negative = cytotoxicity [%]
CC(C)(C)C(=O)Nc1nnc(SCC(=O)Nc2ccc3c(c2)OCO3)s1 | 13.9
O=C(NCCc1ccccc1)c1ccccc1Cl | 8.88
CCc1nnc(NC(=O)c2ccc(S(=O)(=O)N3CCOCC3)cc2)s1 | 10.7
CC(C)N1CCN(c2ccc(OC[C@H]3CO[C@](Cn4cncn4)(c4ccc(Cl)cc4Cl)O3)cc2)CC1 | -3.03
CCOc1cc(Br)cc(/C=N/NC(=O)c2cccnc2)c1O | -28.9
COc1cccc(/C=N\NC(=O)c2ccc(C)nc2)c1 | 19.6
Cc1ccnc(N/C=C(/NC(=O)c2ccccc2)C(=O)N/N=C\c2ccc(F)cc2)n1 | 9.12
Cc1ccccc1CC(=O)NCc1cccnc1 | 16.8
CC(NC(=O)CNC(=O)OCc1ccccc1)C(=O)N1CC(O)CC1C(=O)OCc1ccccc1 (configuration not stated) | 12.6
O=C(CN1C(=O)C2C3C=CC(C3)C2C1=O)NCCC1=CCCCC1 (configuration not stated) | 6.89
COCCn1c(C)cc(C(=O)CSc2nnc3ccccn23)c1C | 11.9
Cc1cc(C(=O)COC(=O)c2cccc(NS(C)(=O)=O)c2)c(C)n1CC1CCCO1 (configuration not stated) | 17
CSCCC(NC(=O)c1ccco1)C(=O)OCC(=O)Nc1ncc(Cl)c(C)c1Cl (configuration not stated) | 26.8
CNC(=O)C1=NCCCc2cc(OC)c(OC)cc21 | 24.7
Nc1ccn(C2CCCO2)c(=O)n1 (configuration not stated) | 14.8
Nc1ccc(CCNc2ncnc3c2ncn3[C@@H]2O[C@H](CO)[C@@H](O)[C@H]2O)cc1 | 7.71
NC(=O)c1ncn([C@@H]2O[C@H](CO)[C@@H](O)[C@H]2O)n1 | 14.5
CC1(C)CC(=O)C(CC2=C(O)CC(C)(C)CC2=O)=C(O)C1 | 9.73
CCc1cc(Cl)c(OC)c(C(=O)NC[C@@H]2CCCN2CC)c1O | 2.69
COc1ccc(NC(=O)CCS(=O)(=O)c2ccc3c(c2)CCN3C(C)=O)cc1 | 8.11
C=CCn1c(SCc2ccc3nonc3c2)nnc1-c1cccs1 | 18.4
COc1c(S(=O)(=O)N2CCN(c3ccc(F)cc3)CC2)ccc(Cl)c1Cl | 44.2
O=C(CCCN1C(=O)/C(=C/c2ccccc2Cl)SC1=S)NNC(=O)c1ccccc1Cl | 6.92
CN1C(=O)C(CC(=O)NC2CCCCC2)SC1=Nc1ccccc1 (configuration not stated) | 20.7

Compound | activity change, negative = cytotoxicity [%]
CCOc1ccc(-c2nc(CSCC(=O)NCc3ccco3)c(C)o2)cc1 | 0.208
COc1ccc(/C=C\C(=O)NCc2ccc3c(c2)cc(C)n3C)cc1OC | 7.82
COc1ccc(-c2csc3ncnc(NCCO)c23)cc1 | 12.6
CCOC(=O)Cc1csc(N/N=C\c2ccc(N(C)C)cc2)n1 | 3.66
CCCSc1nc2cc(S(=O)(=O)N3CCOCC3)ccc2n1CC | -0.597
CCc1c(C)nc2cc(-c3ccc(OC)c(OC)c3)nn2c1NCC1CC1 | -40.8
CCN(CC(=O)NCc1ccc(F)cc1)CC(=O)Nc1cc(S(=O)(=O)N(C)C)ccc1C | 15
COc1cc(NCCCCCCN)c2ncccc2c1OC | 25.1
CN(C)/C=C/C(=O)c1ccc2noc(-c3ccccc3)c2c1 | 15
CCc1ccc(C(=O)COC(=O)c2cccc(N3C(=O)c4c(C)nc5ccccc5c4C3=O)c2)cc1 | 41.6
O=C(Cn1nc(C(F)(F)F)c2c1CCC2)NC1CCCCC1 | 13.4
OCc1cc(C(O)CNCCCCCCOCCCCc2ccccc2)ccc1O (configuration not stated) | 18.7
Cc1cccc(-n2ncc3c(N4CCOCC4)ncnc32)c1 | -6.17
Cc1cccc(NC(=O)c2cnc3ccccn3c2=O)c1 | 4.87
CCOCCCn1c(=S)[nH]c2ncccc2c1=O | 2.14
Cc1ccn2c(c1)nc(=S)n2C(=O)c1ccccc1 | -0.036
CCC(C)N1C(=O)CCC1C(=O)N1CCN(c2ccc(F)cc2)CC1 (configuration not stated) | 10.4
CNC(=O)c1[nH]cnc1C(=O)N[C@@H](CCCCNC(=O)OC(C)(C)C)C(=O)OC(C)(C)C | 10.2
CN(C)c1ccnc2sc(C(N)=O)c(N)c12 | 1.46
O=C(Nc1ccc(F)c(F)c1)C1CCCCC1 | 0.732
O=C(C[n+]1ccccc1)N/N=C/c1ccc(O)cc1 | 30.2
Cc1cc(OCC(=O)Nc2cnn(CCCC(=O)O)c2)ccc1Cl | 21.1
COC(=O)c1cccc2c1-c1ccccc1/C2=N/O | 5.57
Cc1cccc(S(=O)(=O)N2CCCc3ccccc32)c1 | 0.222

Compound | activity change, negative = cytotoxicity [%]
COc1ccc(S(=O)(=O)N2CCN(CC(=O)Nc3cc(OC)cc(OC)c3)CC2)cc1 | 13
COc1ccc(S(=O)(=O)NNC(=O)C2Cc3c(ccc4ccccc34)O2)cc1 (configuration not stated) | 2.34
Cc1ccc(N2CCCCn3c2nc2c3c(=O)n(CC(=O)O)c(=O)n2C)cc1 | 13.5
Cc1ccc(N(Cc2cc3ccccc3[nH]c2=O)C(=O)c2ccco2)c(C)c1 | 13.3
COc1ccc(S(=O)(=O)N2CCC(C(=O)NC3CC3)CC2)cc1OC | 11.8
COc1ccc(-c2cnc(NCc3cc4c(cc3[N+](=O)[O-])OCO4)n2C)cc1 | 7.9
CNC1(C)[C@H]2CC[C@H](C2)C1(C)C (some centres not stated) | 15.2
Cc1ccc(S(=O)(=O)N2CCC[C@H]2C(=O)Nc2ccccc2C)cc1 | 2.08
Cc1ccc(C(=O)CSc2nnnn2C(C)C)c(C)c1 | 4.09
CN1CCc2cccc3c2C1Cc1ccc(O)c(O)c1-3 (configuration not stated) | 12.1
O=C(Nc1cc(Cl)ccc1Cl)C1Cc2ccccc2O/C1=N\O (configuration not stated) | 5.33
CC(NC(=O)CCOc1ccccc1)c1ccccc1 (configuration not stated) | 8.45
COc1cc2c(CCNC(C)=O)c[nH]c2cc1Cl | 12.4
COCC(=O)N(C)c1nnc(-c2ccccn2)s1 | 26
CC1(C)CC(NS(=O)(=O)c2ccc(F)cc2)CC(C)(C)N1 | 26.8
O=C(CC(c1ccc(F)cc1)c1ccco1)N1CCOCC1 (configuration not stated) | 0.708
COc1ccc(C(=O)C(CN2CCOCC2)c2ccccc2)cc1F (configuration not stated) | -82.4
O=C(Cn1cc(CNC(=O)C2CCCCC2)nn1)Nc1cc(C(F)(F)F)ccc1Cl | 9.71
C=CC[N+](C)(C)C/C(Cl)=C(\Cl)c1ccccc1 | -1.08
O=C1CCc2cc(OCCCCc3nnnn3C3CCCCC3)ccc2N1 | 10.6
Cc1nnc(NC(=O)CSc2nnc(Cc3cccn3C)n2CCc2ccccc2)s1 | 45.3
Cc1nnc(SCc2cnc(-c3ccc(C(C)C)cc3)s2)n1C | 4.92
COc1ccc(/C=N/N=C/c2ccc(OC)c(OC)c2)cc1OC | 20.2
COc1cc(/C=C2/SC(=S)N(Cc3ccccc3)C2=O)ccc1OCC(=O)O | 8.06

Source: PubChem BioAssay AID504882 (Broad Institute, 2011)
